Measured values: PubChem BioAssay (NCI)
This is part of a sample that, as a whole, favours compounds with a hit. Of some 83,000 tested, about 20% had one in any assay.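 96-well plates, one dose, 48 hours. Percent growth reported; active if below 10.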 A number with no mark means an inactive call. The source made the active and inactive calls.

What was measured:
Experiment in all cases: NCI-60 one-dose screen, 48 h (100 = growth as untreated, 0 = no growth, -100 = all killed)
Conditions in all cases: 10 µM
[1] = system: HCT-15 colon
[2] = system: HT29 colon
[3] = system: SNB-75 CNS
[4] = system: SNB-19 CNS
[5] = system: PC-3 prostate
[6] = system: SK-MEL-5 melanoma
[7] = system: UACC-62 melanoma
[8] = system: LOX IMVI melanoma
[9] = system: SK-MEL-28 melanoma
[10] = system: SK-MEL-2 melanoma
[11] = system: EKVX NSCLC
[12] = system: SN12C renal
[13] = system: UO-31 renal
[14] = system: TK-10 renal
[15] = system: ACHN renal
[16] = system: CAKI-1 renal
[17] = system: A498 renal
[18] = system: MOLT-4 leukemia
[19] = system: CCRF-CEM leukemia

Compound: COc1ccc(/C(C#N)=C/c2ccccc2OC)cc1
- growth [1]: 23.8%
- growth [2]: 6.29% (active)
- growth [3]: 28.4%
- growth [4]: 51.9%
- growth [5]: 55.6%
- growth [6]: 9.12% (active)
- growth [7]: 41.6%
- growth [8]: 37.2%
- growth [9]: 51.8%
- growth [10]: 15.9%
- growth [11]: 64.6%
- growth [12]: 47.3%
- growth [13]: 52.2%
- growth [14]: 53%
- growth [15]: 44.1%
- growth [16]: 39%
- growth [17]: 25.6%
- growth [18]: 21.3%

Compound: O=[N+]([O-])c1cccc(/C=N/NC(=S)NC23CC4CC(CC(C4)C2)C3)c1
- growth [1]: 96%
- growth [2]: 88.7%
- growth [3]: 17.9%
- growth [4]: 80.6%
- growth [5]: 75.9%
- growth [6]: 85.7%
- growth [7]: 84.3%
- growth [8]: 76.4%
- growth [9]: 85.4%
- growth [10]: 96%
- growth [11]: 71.2%
- growth [12]: 83.1%
- growth [13]: 89.9%
- growth [14]: 96.6%
- growth [15]: 49.6%
- growth [16]: 89.9%
- growth [17]: 97.1%
- growth [19]: 86.2%
- growth [18]: 96.3%

Compound: COc1cc(-c2nn(-c3cccc(NC(=O)NCCNS(=O)(=O)c4ccc(Cl)cc4)c3)cc2-c2ccncc2)ccc1Cl
- growth [1]: 26.5%
- growth [2]: -24.4% (active)
- growth [3]: 0.927% (active)
- growth [4]: 38.1%
- growth [5]: 7.5% (active)
- growth [6]: -74.6% (active)
- growth [7]: 25.6%
- growth [8]: -0.864% (active)
- growth [9]: 21.4%
- growth [10]: 2.83% (active)
- growth [11]: 29.8%
- growth [12]: 35.5%
- growth [13]: 21.1%
- growth [14]: 5.09% (active)
- growth [15]: 11.3%
- growth [17]: -10.5% (active)
- growth [19]: 9.85% (active)

Compound: CCCc1cn(CC(=O)Nc2nc3ccccc3s2)nn1
- growth [1]: 108%
- growth [2]: 104%
- growth [3]: 101%
- growth [4]: 102%
- growth [5]: 96.3%
- growth [6]: 99.5%
- growth [7]: 98.1%
- growth [8]: 96.6%
- growth [9]: 103%
- growth [10]: 105%
- growth [11]: 101%
- growth [12]: 98.5%
- growth [13]: 65.9%
- growth [14]: 103%
- growth [15]: 101%
- growth [16]: 87.6%
- growth [17]: 129%
- growth [18]: 110%

Compound: CC(=O)OC1C=CC(OC(C)=O)O1 (stereo unspecified)
- growth [1]: 95.4%
- growth [2]: 91.5%
- growth [3]: 95.3%
- growth [4]: 104%
- growth [5]: 92.7%
- growth [6]: 104%
- growth [7]: 84.4%
- growth [8]: 80.4%
- growth [9]: 110%
- growth [10]: 88.9%
- growth [11]: 99.3%
- growth [12]: 89.8%
- growth [13]: 59.4%
- growth [14]: 102%
- growth [15]: 97.9%
- growth [16]: 89%
- growth [17]: 81.3%
- growth [19]: 76.6%
- growth [18]: 90%

Compound: O=C1NC(=O)c2c(CCCSc3nc4ccccc4c(=O)n3CCc3ccccc3)cccc21
- growth [1]: 96%
- growth [2]: 90.3%
- growth [3]: 82.8%
- growth [4]: 94.8%
- growth [5]: 88.9%
- growth [6]: 95.8%
- growth [7]: 90%
- growth [8]: 81.8%
- growth [9]: 105%
- growth [10]: 105%
- growth [11]: 16.3%
- growth [12]: 91.7%
- growth [13]: 70.6%
- growth [14]: 124%
- growth [15]: 69.9%
- growth [16]: 18.5%
- growth [19]: 96%
- growth [18]: 81.3%

Compound: Cc1cc(O)ccc1C1=NN(c2ccc(S(C)(=O)=O)cc2)C(=O)CC1
- growth [1]: 44.9%
- growth [2]: 38.9%
- growth [3]: 75.2%
- growth [4]: 78.2%
- growth [5]: 77.9%
- growth [6]: 68.3%
- growth [7]: 52.9%
- growth [8]: 67.5%
- growth [9]: 81.2%
- growth [10]: 68.7%
- growth [11]: 72.2%
- growth [12]: 90.3%
- growth [13]: 48.8%
- growth [14]: 105%
- growth [15]: 79.7%
- growth [16]: 25.4%
- growth [19]: 69.7%
- growth [18]: 52.7%

Compound: CCc1ccc(C2=NN(c3ccc(S(C)(=O)=O)cc3)C(=O)CC2)cc1
- growth [1]: 22.1%
- growth [2]: 11.5%
- growth [3]: 16.7%
- growth [4]: 51.5%
- growth [5]: 56.6%
- growth [6]: 10.7%
- growth [7]: 38%
- growth [8]: 35%
- growth [9]: 50.7%
- growth [10]: 36.9%
- growth [11]: 60.4%
- growth [12]: 31.4%
- growth [13]: 33.3%
- growth [14]: 71.1%
- growth [15]: 46%
- growth [16]: 16.7%
- growth [19]: 15.6%
- growth [18]: 15.3%

Compound: CCOC(=O)CN(c1sc(C)c(C)c1C(=O)OCC)S(=O)(=O)c1ccc(C)cc1
- growth [1]: 99.3%
- growth [2]: 111%
- growth [3]: 91.7%
- growth [4]: 86.6%
- growth [5]: 74.5%
- growth [6]: 73.2%
- growth [7]: 68.2%
- growth [8]: 87.4%
- growth [9]: 102%
- growth [10]: 127%
- growth [11]: 101%
- growth [12]: 87%
- growth [13]: 80.7%
- growth [14]: 121%
- growth [15]: 98.1%
- growth [16]: 72.8%
- growth [17]: 106%
- growth [19]: 94.4%
- growth [18]: 97%

Compound: COc1ccc(/C(C#N)=C/c2cccc(OC)c2OC)cc1
- growth [1]: 68.1%
- growth [2]: 59.8%
- growth [3]: 91.3%
- growth [4]: 84.3%
- growth [5]: 82%
- growth [6]: 73.1%
- growth [7]: 70.5%
- growth [8]: 84.1%
- growth [9]: 84.5%
- growth [10]: 77.1%
- growth [11]: 99.9%
- growth [12]: 89.8%
- growth [13]: 78.1%
- growth [14]: 96.7%
- growth [15]: 99%
- growth [16]: 74.7%
- growth [17]: 87.2%
- growth [19]: 80.5%
- growth [18]: 82.8%

Compound: CCOC(=O)C1=CSC2=NC3=C(CCC/C3=C\c3cc(OC)c(OC)c(OC)c3)C(c3cc(OC)c(OC)c(OC)c3)N12 (stereo unspecified)
- growth [1]: 57.7%
- growth [2]: 12.9%
- growth [3]: 39.1%
- growth [4]: 85.1%
- growth [5]: 77.1%
- growth [6]: 60.3%
- growth [7]: 74.4%
- growth [8]: 23%
- growth [9]: 67.2%
- growth [10]: 106%
- growth [11]: 95.1%
- growth [12]: 54.4%
- growth [13]: 69.9%
- growth [14]: 84.7%
- growth [15]: 45.9%
- growth [16]: 66.3%
- growth [17]: 78.4%
- growth [19]: 16.8%

Compound: COc1cc2c(cc1NC(=O)C(F)(F)F)-c1ccc(NC(=O)C(F)(F)F)cc1C2
- growth [1]: 106%
- growth [2]: 106%
- growth [3]: -1.06% (active)
- growth [4]: 86.4%
- growth [5]: 90.8%
- growth [6]: 90.8%
- growth [7]: 92%
- growth [8]: 94.2%
- growth [9]: 103%
- growth [10]: 105%
- growth [11]: 104%
- growth [12]: 86.8%
- growth [13]: 102%
- growth [14]: 94.8%
- growth [15]: 62.9%
- growth [17]: 97.7%
- growth [19]: 97.6%
- growth [18]: 105%

Compound: O=C(CC(CC(=O)c1ccccc1)c1ccccc1O)c1ccccc1
- growth [1]: 96.5%
- growth [2]: 90.3%
- growth [3]: 89.1%
- growth [4]: 91.2%
- growth [5]: 81%
- growth [6]: 88.6%
- growth [7]: 81.5%
- growth [8]: 93.5%
- growth [9]: 101%
- growth [10]: 91.3%
- growth [11]: 95%
- growth [12]: 96.2%
- growth [13]: 78.4%
- growth [14]: 98.6%
- growth [15]: 99.3%
- growth [17]: 97.5%
- growth [19]: 98.6%
- growth [18]: 105%

Compound: CCOC(=O)CC(S(=O)(=O)c1ccccc1)S(=O)(=O)c1ccccc1
- growth [1]: 93.4%
- growth [2]: 91%
- growth [3]: 96.2%
- growth [4]: 93.4%
- growth [5]: 97.7%
- growth [6]: 96.6%
- growth [7]: 103%
- growth [8]: 98.6%
- growth [9]: 109%
- growth [10]: 97.4%
- growth [11]: 113%
- growth [12]: 95.7%
- growth [13]: 72.4%
- growth [14]: 56.4%
- growth [15]: 63.6%
- growth [17]: 115%
- growth [18]: 87.1%

Compound: O=C(/C=C/c1cccc(B(O)O)c1)c1cccc(B(O)O)c1
- growth [1]: -40.4% (active)
- growth [2]: -46.5% (active)
- growth [3]: 45.3%
- growth [4]: 43.9%
- growth [5]: 26.1%
- growth [6]: 22.1%
- growth [8]: -85.6% (active)
- growth [9]: -21.4% (active)
- growth [10]: 44.8%
- growth [11]: 56.3%
- growth [12]: -3.76% (active)
- growth [13]: -82.5% (active)
- growth [14]: -11.7% (active)
- growth [15]: 0.0369% (active)
- growth [16]: -8.72% (active)
- growth [17]: 65.5%
- growth [19]: -13.8% (active)
- growth [18]: 2.84% (active)

Compound: COC(=O)C1OC1c1cc([N+](=O)[O-])ccc1OC (stereo unspecified)
- growth [1]: 103%
- growth [2]: 117%
- growth [3]: 90.6%
- growth [4]: 110%
- growth [5]: 96%
- growth [6]: 98.8%
- growth [7]: 106%
- growth [8]: 93.4%
- growth [9]: 109%
- growth [10]: 111%
- growth [11]: 102%
- growth [13]: 74.4%
- growth [14]: 107%
- growth [15]: 108%
- growth [17]: 127%
- growth [19]: 96%
- growth [18]: 83.6%

Compound: Cc1ccc(C(=O)C2C(=O)C3CCC2C3)cc1 (stereo unspecified)
- growth [1]: 106%
- growth [2]: 108%
- growth [3]: 93.7%
- growth [4]: 95.7%
- growth [5]: 94.2%
- growth [6]: 102%
- growth [7]: 98.9%
- growth [8]: 95.4%
- growth [9]: 99.6%
- growth [10]: 111%
- growth [11]: 98.5%
- growth [12]: 97.3%
- growth [14]: 111%
- growth [15]: 100%
- growth [17]: 109%
- growth [19]: 96.3%
- growth [18]: 105%
